# Screens (PubChem BioAssay)
# SARS PLP yeast – inhibitors of SARS-CoV papain-like protease in yeast | S. cerevisiae expressing SARS-CoV PLpro, growth rescue | AID 485353 | hit rate 0.19% among 330,000 | Potency, µM (highest dose often 32.9 µM), without a hit: at the highest dose activity, positive = growth rescue, actives largely listed as activators; calls by dose curve; note: potency is the fitted concentration of half-maximal effect; 0% is about no effect; nearly all actives have a fitted effect of over 55% in size
# NS1 function inh – blocks influenza NS1 protein function. Potency, µM (highest dose often 46.1 µM), inactives show top-dose activity, positive = more growth. hit rate 0.4% among 270,000. AID 2326; calls by dose curve; note: potency is the fitted concentration of half-maximal effect; actives are rising curves; nearly all actives have a fitted effect of over 50% in size
#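 A cell-based growth assay was used: compounds that relieve NS1-induced slow growth of budding yeast raise OD600. Assay medium was yeast nitrogen base with ammonium sulphate and -URA supplement, pH 6.0, with 2% galactose.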
# Pf growth 96h – P. falciparum growth inhibition at 96 hour, primary screen for plastid delayed-death inhibitors. Potency, µM (doses to about 28.7 µM), for inactives: at the top dose activity change, negative = inhibition, usual class: inhibitors. hit rate 6.9% among 320,000. P. falciparum luciferase reporter growth, 96 h; note: potency is the fitted concentration of half-maximal effect; % is set by controls: 0 for no effect and ±100 for the full control effect
#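 Compounds incubated with erythrocytes infected by luciferase-expressing P. falciparum (2% hematocrit, 0.05% parasitemia final) for 96 hours, 37 C in 5% CO2. Growth inhibition scored as decreased luciferase luminescence.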
# Shiga toxin inh – blocks Shiga toxin action in Vero cells; hit rate 9.2% among 290,000; inhibition, % at 38.7 µM; Vero cells, Shiga toxin protein synthesis inhibition reporter; in the data active = inhibition mostly above about 28%, no sharp cut-off; inactive = mostly below about 43%; note: 0% is about no effect
# Pf growth 48h – inhibits P. falciparum growth in the first generation, 48 h; hit rate 5.9% among 310,000; AID 504832; Potency, µM (top dose mostly 28.7 µM), without a hit: at the highest dose activity change, negative = inhibition, hits mostly inhibitors; P. falciparum luciferase growth in erythrocytes, 48 h; note: potency is the fitted concentration of half-maximal effect; % is set by controls: 0 for no effect and ±100 for the full control effect
#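 Luciferase-expressing parasites in RBCs, 2% Hct / 0.1% parasitemia final; RPMI 1640 + 0.5% Albumax; 37 C, 5% CO2, one generation; luminescence read-out, lower signal = inhibition.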
# CHX counter – affects cycloheximide protein synthesis inhibition readout, counter-screen | AID 2314 | cell reporter, cycloheximide protein synthesis inhibition counterscreen | max response, % | hit rate 12% among 300,000; in the data active = max response mostly above about 13%, no sharp cut-off; inactive = mostly below about 14%; note: read at 38.3 µM for the half of the compounds with a filed dose; 0% is about no effect
# An asterisk follows results filed as active; i = inactive; ? = inconclusive; . = not tested or not shown; [ ] = dose if it differs, or a comment. This is a sample that favours compounds with a hit; in the whole collection about 21% have one here. Unless noted, calls come from the whole dose curve; as a rule, active = well fitted inhibition curve with a large enough effect; inconclusive = small, poorly fitted or top-dose-only effect, or another doubt; inactive = no such curve, though single readings can be large or run the other way.
SMILES,SARS PLP yeast,NS1 function inh,Pf growth 96h,Shiga toxin inh,Pf growth 48h,CHX counter
COc1cc(CCC(=O)OCC(=O)Nc2ccc(F)cc2F)cc(OC)c1OC,2%,-1%,-26%,4,0%,-2
CCOc1cc(/C=N\Nc2nc(Nc3ccccc3)nc(N3CCOCC3)n2)ccc1OC(=O)c1ccco1,7%,13%,7%,9,?,20*
Cc1nc(N)sc1C(=O)N/N=C/c1ccccc1[N+](=O)[O-],-2%,.,2%,126*,162%,36*
Cc1cc(OCC(=O)OCC(=O)NC2CCCCCC2)ccc1Cl,-2%,.,6%,.,26%,.
CCc1nc(SCC(=O)NC2CC2)c2c(C)c(C)sc2n1,-2%,-9%,4.7µM*,-5,-5%,5
COC(=O)c1ccccc1NC(=O)C(C)n1nc(C)c2c(C)n(-c3ccccc3)nc2c1=O (stereo not given),-2%,20%,9.3µM*,-2,?,-4
COc1ccc(CCNc2ncnc3c2c(C)c(C)n3CCO)cc1OC,1%,2%,?,-3,2%[0.00184 µM],-1
N#Cc1ccc(/C=C/C(=O)O)cc1,0%,3%,1%,3,2%,-3
O=c1c2ccccc2nc2n1CCO2,-2%,1%,13%,3,.,-2
COC(=O)c1cnn(-c2ccc(Cl)cc2)c1/C=N/NC(N)=S,0%,1%,-1%,-21,-16%,-4
Cc1ccc(C)c(C(=O)CSc2nnnn2-c2cccnc2)c1,-5%,-22%,10%[5.75 µM],29,-8%,10
COc1ccc(C2=C3C(=O)OCC3Cc3ncn(Cc4ccccc4)c32)cc1 (stereo not given),1%,.,?,.,-26%,.
CC(C)(C)c1ccc(SCCc2cccnc2)cc1,-1%,-6%,117%,110*,224%,44*
O=C(c1ccc(OC2CCN(CCc3ccccc3)CC2)cc1)N1CCC(CO)CC1,5%,8%,?,-10,-28%,-4
COc1ccc(NC(=O)COc2ccc(Br)cc2)c(OC)c1,4%,15%,?,30*,0%,13*
Cc1noc(C)c1CSc1nc2ccccc2[nH]1,-5%,-7%,-1%[5.75 µM],-5,-16%,2
N#Cc1c(N)nc2c3c(sc(=N)c2c1N)NC(=O)CC3c1c(F)cccc1Cl (stereo not given),-11%,8%,8.3µM*,-7,?,-1
Cc1cc(NC(=O)CCCn2cc([N+](=O)[O-])cn2)n(Cc2ccc(F)cc2)n1,-3%,.,?,-3,-19%,11
COCCNC(=O)C(=O)NNC(=O)c1ccccc1OC,0%,0%,2%,-7,46%,4
COc1cc(OC)cc(-c2c(C#Cc3ccsc3)c3cc(-c4ccc(OC)nc4)ccc3n2C)c1,1%,.,?,.,?,.
COc1ccc(CCNC(=O)CCCCCNc2nc(=S)[nH]c3ccccc23)cc1OC,-7%,-1%,10µM*,-3,?,4
O=C(COc1ccccc1)Nc1cccc2nsnc12,1%,-10%,-14%,35,23%,66*
COc1ccc(-c2ncc(CN3CCC(CO)(Cc4cccc(OC)c4)CC3)cn2)cc1,0%,-2%,?,27,10µM*,8
CC1CN=C(Nc2ccc(N(C)C)cc2)S1 (stereo not given),2%,3%,2.1µM*,-2,17%,-5
CCN(CC)S(=O)(=O)c1ccc(N2CCN(C)CC2)c(NC(=O)CSCC(=O)Nc2cccc(C)c2)c1,7%,.,?,.,17µM*,.
SMILES,SARS PLP yeast,NS1 function inh,Pf growth 96h,Shiga toxin inh,Pf growth 48h,CHX counter
CC(=O)c1c(C)[nH]c(C(=O)NCCc2cccc(C)c2)c1C,-10%,-18%,.,80*,55%,45*
O=C(NCc1ccccn1)c1cc(-c2ccccc2)on1,-3%,-7%,?,141*,76%,36*
Cc1nc(SCC(=O)c2cccs2)c2oc3ccccc3c2n1,2%,2%,.,136*,31%,56*
Cc1c(C(=O)NCc2ccccn2)oc2ccc(Br)cc12,6%,.,108%,.,54%,.
O=C(CCCn1cncn1)N1CCCC(Nc2ccc(F)cc2)C1 (stereo not given),0%,8%,13%,-6,10%,9
O=C(O)c1ccc2c(c1)C(=O)N([C@H](Cc1c[nH]c3ccccc13)C(=O)O)C2=O,1%,.,15%,19,?,15
Cc1nn(CC(=O)N(C)C2CCS(=O)(=O)C2)c(C)c1S(=O)(=O)N(C)C (stereo not given),-5%,.,?,.,?,.
CCOC(=O)C1=C(C)N=C2SC(C)C(=O)N2C1c1cccc(F)c1 (stereo not given),2%,26%,?,-13,.,-11
COc1cc(C(=O)NCc2ccc(S(N)(=O)=O)cc2)ccc1OCC(=O)N1CCOCC1,0%,.,-27%,.,-28%,.
O=C(CC(=O)N/N=C\c1c(Cl)cccc1Cl)NCc1ccccc1,1%,9%,1µM*,-18,6%,1
CCCc1cc(N2CCC(C(N)=O)CC2)nc(-c2ccccc2)n1,1%,-2%,23%,-7,5.2µM*,8
COc1ccc2[nH]c(C)cc(=O)c2c1,0%,5%,-29%,30,-18%,-1
O=C(c1cc(COc2ccc(F)cc2Cl)on1)N1CC2C[C@@H]3CC1C[C@H](C2)C3,-6%,-18%,-16%,102*,31%,30*
CC(=O)Nc1ccc(NC(=O)CSc2cn(CC(=O)N3CCOCC3)c3ccccc23)cc1,3%,2%,?,-7,?,2
O=C(O)COc1ccc(/C=N/n2c(COc3ccccc3)nc3ccccc3c2=O)cc1,7%,-5%,-12%,40,37%,23
CN(C)C(=O)CSc1nnc2sc3ccccc3n12,?,-2%,103%,19,.,-1
O=C(CC(=O)N/N=C/c1ccccc1)NCc1ccccc1,0%,10%,10µM*,-5,0%,-2
Clc1cccc(OCc2nnc(-c3ccccc3Br)o2)c1,-16%,-35%,?,86*,?,38*
CN1C[C@@H](CS(=O)(=O)N(C)C)C[C@@H]2c3cccc4c3c(cn4C)C[C@H]21,.,4%,.,.,.,.
